TrxR1 substrate = qHTS Assay for Substrates of Mammalian Selenoprotein Thioredoxin Reductase 1 (TrxR1): qHTS; 390,000 tested, 0.01% active; AID 588456, 2011; purified TrxR1 substrate turnover, NADPH consumption readout; Thioredoxin reductase 1, cytoplasmic (Rattus norvegicus), O89049; Potency, µM (doses to about 114 µM), for the others: top-dose activity change, negative = substrate turnover; further: potency means the concentration at half of the fitted maximal effect; on the % scale 0 is the no-effect control and ±100 the full control effect; nearly all actives have a fitted effect of over 50% in size
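Rat TrxR1, dispensed at 90 nM, was prereduced with 400 uM NADPH (final) for 5 min at ~22 deg C, then incubated with compound 15 min before 400 uM selenite. A first-read NADPH fluorescence drop versus no-compound background flagged substrates.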
TrxR1 inh = qHTS Assay for Inhibitors of Mammalian Selenoprotein Thioredoxin Reductase 1 (TrxR1): qHTS. Thioredoxin reductase 1, cytoplasmic (Rattus norvegicus), O89049. 390,000 tested, 1% active. Potency, µM (series often up to 114 µM), for inactives: top-dose activity change, negative = inhibition, hits mostly inhibitors. recombinant rTrxR1, NADPH fluorescence consumption, selenite substrate; further: potency means the concentration at half of the fitted maximal effect; on the % scale 0 is the no-effect control and ±100 the full control effect; nearly all actives have a fitted effect of over 65% in size
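Rat TrxR1 (90 nM in the dispensed reagent) was pre-reduced with 400 uM NADPH for 5 min at room temperature, then incubated with compound for 15 min. After 400 uM selenite was added, NADPH fluorescence (Ex 340/Em 450 nm) was followed for 8 min.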
mIDH1 inhibitor = qHTS for Inhibitors of mutant isocitrate dehydrogenase 1 (IDH1): qHTS. Isocitrate dehydrogenase [NADP] cytoplasmic (Homo sapiens), O75874. 390,000 tested, 0.093% active. IDH1-R132H enzyme, NADPH consumption, diaphorase/resazurin fluorescence. Potency, µM (series often up to 76.6 µM), inactives show at the highest dose activity change, negative = inhibition, hits mostly inhibitors; further: potency means the concentration at half of the fitted maximal effect; on the % scale 0 is the no-effect control and ±100 the full control effect; nearly all actives have a fitted effect of over 65% in size
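IDH1-R132H (0.5 ug/mL) preincubated 30 min with compound, then NADPH (0.016 mM) and alpha-KG (2 mM) added; 80 min at RT, pH 7.5. Remaining NADPH coupled via diaphorase/resazurin to fluorescence (540/590 nm); concentration-response curves normalized to no-enzyme control.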
HEK293 tox = qHTS of GLP-1 Receptor Inverse Agonists: Cytotox Screen; HEK293 cAMP-luciferase reporter cells, luminescence, 24 h; Potency, µM (top dose mostly 38.3 µM), without a hit: at the highest dose activity change, negative = inhibition, hits mostly inhibitors; 410,000 tested, 0.13% active;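 further: loss of luciferase light is scored as toxicity; potency means the concentration at half of the fitted maximal effect; on the % scale 0 is the no-effect control and ±100 the full control effect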
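Quantitative HTS format, 1536 wells, 200 cells/uL seeded. Compounds: 23 nL, 24 h, 37 °C. Detection: luciferase reagent, luminescence at 12 min RT; decreased signal taken as cytotoxic.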
GLP1R inv ag = qHTS of GLP-1 Receptor Inverse Agonists (Inhibition Mode). 410,000 tested, 1.6% active. Potency, µM (top dose mostly 38.3 µM), for inactives: top-dose activity change, negative = inhibition, most hits filed as inhibitors. Glucagon-like peptide 1 receptor (Homo sapiens), P43220. HEK293 GLP-1R CRE-luciferase, luminescence, 24 h; GLP-1R form is constitutively active; further: potency means the concentration at half of the fitted maximal effect; on the % scale 0 is the no-effect control and ±100 the full control effect; nearly all actives have a fitted effect of over 55% in size
Target sequence (P43220 whole entry, looked up): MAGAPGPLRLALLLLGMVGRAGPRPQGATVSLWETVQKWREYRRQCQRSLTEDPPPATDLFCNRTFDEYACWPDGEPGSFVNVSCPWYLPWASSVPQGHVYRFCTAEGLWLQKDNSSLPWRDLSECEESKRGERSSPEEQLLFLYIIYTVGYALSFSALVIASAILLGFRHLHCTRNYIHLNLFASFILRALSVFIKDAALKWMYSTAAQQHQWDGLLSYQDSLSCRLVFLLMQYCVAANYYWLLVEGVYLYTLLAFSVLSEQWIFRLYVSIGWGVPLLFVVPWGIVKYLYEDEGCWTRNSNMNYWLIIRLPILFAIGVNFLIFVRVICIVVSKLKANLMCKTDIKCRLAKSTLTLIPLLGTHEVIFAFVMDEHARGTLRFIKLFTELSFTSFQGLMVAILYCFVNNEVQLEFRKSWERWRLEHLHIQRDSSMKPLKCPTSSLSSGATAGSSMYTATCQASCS
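Cells are plated, allowed 12 hours at 37 deg C, then treated with compounds for 24 hr before luciferase detection reagent is added and luminescence is read after 12 min at room temperature. The HEK293 line carries constitutively active GLP-1R with a cAMP-responsive reporter.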
GLP1R ag = qHTS of GLP-1 Receptor Agonists; Glucagon-like peptide 1 receptor (Homo sapiens), P43220; HEK293 GLP-1R CRE-luciferase, luminescence, 4-6 h; cells express a hypersensitive GLP-1R form; AID 624172, 2012; Potency, µM (highest dose often 45.6 µM), without a hit: top-dose activation, usual class: activators; 380,000 tested, 0.007% active; further: potency means the concentration at half of the fitted maximal effect; % of control where 0% means no effect
IDH1 autofl = qHTS for Inhibitors of mutant isocitrate dehydrogenase 1 (IDH1): Cherrypicks Autofluorescence Interference | inhibition of signal, % at 51.2 µM | 750 tested, under 10 active | Resorufin detection reagent fluorescence interference, cell-free | shares compounds with mIDH1 inhibitor;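 further: 0% = wells with normal resorufin and full inhibition = wells lacking resorufin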
IDH1 WT = qHTS for Inhibitors of mutant isocitrate dehydrogenase 1 (IDH1): Cherrypicks in WT IDH1; shares compounds with mIDH1 inhibitor; WT IDH1 enzyme, NADPH diaphorase/resazurin fluorescence; Potency, µM (series often up to 115 µM), for inactives: at the highest dose activity change, negative = inhibition, actives largely listed as inhibitors; 750 tested, 9% active; AID 623995, 2012;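 further: potency means the concentration at half of the fitted maximal effect; 0% = full WT IDH1 enzyme control and full inhibition = no enzyme wells; nearly all actives have a fitted effect of over 55% in size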
mIDH1 confirm = qHTS for Inhibitors of mutant isocitrate dehydrogenase 1 (IDH1): Confirmation of Cherrypicks; shares compounds with mIDH1 inhibitor; IDH1 R132H enzyme, NADPH diaphorase/resazurin fluorescence; Potency, µM (highest dose often 76.6 µM), for the others: at the highest dose activity change, negative = inhibition, most hits filed as inhibitors; 750 tested, 83% active; further: potency means the concentration at half of the fitted maximal effect; nearly all actives have a fitted effect of over 50% in size
* marks the source's active call; other numbers are inactive results; ? = inconclusive; . = no result given; [ ] = dose if it differs, or a comment. Rows were chosen to be rich in hits. Some 2.7% of all compounds tested hit in one or more screens of this group. The call rests on the fitted dose curve; in most records, active means well fitted curve in the direction sought with a large enough effect; inconclusive means small, poorly fitted or top-dose-only effect, or another doubt; inactive means no such curve, though single readings can be large; an effect the other way counts as inactive or inconclusive.

SMILES	TrxR1 substrate	TrxR1 inh	mIDH1 inhibitor	HEK293 tox	GLP1R inv ag	GLP1R ag	IDH1 autofl	IDH1 WT	mIDH1 confirm
CC[C@]12c3[nH]c4cc(-c5ccco5)ccc4c3CCN1C(=O)[C@@H](CC(=O)NC/C=C(\C)CCC=C(C)C)C[C@@H]2C(=O)N1CCN(C(=O)C2CC2)CC1	12%	-11%	35µM*	-18%	?	-4%	-1	-2%	-13%
COc1ccc(NS(=O)(=O)c2ccc(O)c(NC(=O)c3ccc(S(=O)(=O)N4CCCCCC4)cc3)c2)cc1	-5%	-3%	-10%	-9%	-24%	2%	.	.	.
COC(=O)[C@@]12C[C@@H](CC(=O)NCCCCc3ccccc3)C(=O)N(Cc3cccc4ccccc34)C1=CCC(C)(C)C2	.	.	.	-15%	?	.	.	.	.
CCc1cc(C(=O)c2ccc(OC)cc2)c(NC(=O)CN2CCCC2)s1	2%	-22%	46µM*	-20%	?	1%	-1	0%	16µM*
O=C(NCCn1cc(SCc2ccc(F)cc2)c2ccccc21)c1c(F)cccc1F	-4%	6%	25%	-4%	?	-2%	.	.	.
CC(=O)NS(=O)(=O)c1ccc(N=c2ssc3c2-c2cc(C)ccc2NC3(C)C)cc1	-4%	1%	?	-25%	?	-2%	2	4%	45µM*
CCOC(=O)CSC1=NC(=O)/C(=C/c2ccc(Br)cc2)S1	9%[57.1 µM]	22%[57.1 µM]	?	?	-28%	-4%	1	71µM*	35µM*
COc1ccc(C2=Nn3c(nnc3-c3ccccc3OC)SC2)cc1OCC1CC1	-12%	-9%	.	.	.	4µM*	-2	-1%	45µM*
O=C(O)c1cccc(S(=O)(=O)N2CCN(C(c3ccccc3)c3ccccc3)CC2)c1	-8%	-10%	?	-6%	-3%	3%	7	5%	32µM*
FC(F)(F)c1cccc(Nc2c3c(nc4ccc(Cl)cc24)CCC3)c1	-1%	0%	?	?	?	.	3	2%	?
COc1cc2c(NC3CCN(C)CC3)nc(N3CCCN(C)CC3)nc2cc1OCCCCN	53%	-18%	.	.	.	.	.	.	.
CC(C)C(=O)NCCc1nc2ccccc2n1CCCOc1ccc(Cl)cc1	4%[57.1 µM]	-19%[57.1 µM]	7%	?	?	8%	.	.	.
CC1C(=O)N(Cc2cn(Cc3ccco3)nn2)CCS(=O)(=O)N1Cc1ccc(-c2ccccc2)cc1 (stereo unspecified)	.	.	-1%	-2%	-15%	1%	.	.	.
CCc1c(-c2ccccc2F)ncn1Cc1cccc(-c2ccccc2)c1	.	.	.	0%	?	.	.	.	.
COCc1cc(C)nc2sc3c(c12)NC(c1ccc(O)cc1)N(c1ccc(C)cc1)C3=O (stereo unspecified)	-4%	?	15%	75%	-12%	.	.	.	.
COc1ccc2c(C(=O)c3ccc(C)cc3)n(Cc3ccc(C(N)=O)cc3)[n+]([O-])c2c1	3%	10%	?	10%	9%	-7%	4	-19%	16µM*
CCOC(=O)c1c(NC(=O)COC(=O)c2ccccc2NC)sc(C(=O)N(C)C)c1C	136%	37%	12µM*	-13%	?	7%	-4	10%	4.5µM*
COc1cc(NS(=O)(=O)c2ccc(NC(=S)NC(=O)/C=C/c3ccc(F)cc3)cc2)ncn1	-5%	?	6.6µM*	24%	15%	1%	-8	11µM*	1.4µM*
Cc1ccc(C(CNS(=O)(=O)c2ccc(F)cc2)N2CCN(C)CC2)cc1 (stereo unspecified)	-6%	-9%	4%	2%	?	1%	.	.	.
Cc1cc(NC(=O)CCC(=O)N(c2ccccc2)C(C(=O)NC2CCCC2)c2ccc(F)cc2)no1 (stereo unspecified)	2%[0.457 µM]	5%	?	?	-11%	10%	-6	-4%	?
O=c1[nH]cnc2n[nH]nc12	0%	11%	.	.	.	.	.	.	.
C[C@H](CO)N1C[C@H](C)[C@@H](CN(C)Cc2ccc(C(=O)Nc3ccccc3N)cc2)Oc2c(NC(=O)C3CCCCC3)cccc2C1=O	3%	7%	40µM*	-10%	-2%	5%	-14	?	28µM*
Cc1ccc(C(CNS(=O)(=O)c2ccc(C)cc2)N2CCN(C)CC2)cc1 (stereo unspecified)	-7%	-6%	4%	3%	?	6%	.	.	.
S=C(Nc1cccc2ccccc12)NC1CCCCC1	-11%[57.1 µM]	-15%[57.1 µM]	?	?	?	30%	-1	?	5%

Screening data as filed in PubChem.
